PubChem BioAssay (NCI)
About 83,000 compounds went through this panel and 20% of them were active in at least one assay; those are over-represented in the sample as a whole.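 Testing used 96-well plates and a 48-hour single-concentration exposure. Example: -40 means 40% of the starting cells died.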 A number with no mark means an inactive call. The source made the active and inactive calls.

Tested on: A549/ATCC NSCLC
Test: NCI-60 one-dose screen, 48 h (100 = growth as untreated, 0 = no growth, -100 = all killed)
Details: 10 µM
Method: Growth inhibition of the A549/ATCC human Non-Small Cell Lung tumor cell line is measured as a screen for anti-cancer activity. Cells are grown in 96 well plates and exposed to the test compound for 48 hours. Compounds are tested at a single concentration, which is 10^-5 M for most compounds. The reported endpoint is percent growth (GI% or GIPRCNT), where numbers from 0 - 100% represent growth inhibition, and numbers from -100% - 0 represent cell death. For example, a value of 40 represents 60% growth inhibition. A value of 0 means no net growth occurred over the course of the experiment. A value of -40 indicates 40% of cells at the beginning of the experiment died by the end of the experiment. A value of -100 means all cells are dead at the end of the experiment.
NCI-60 Human Tumor Cell Lines Screen was performed using the standard one-dose NCI protocol, which is described in more detail at https://dtp.cancer.gov/discovery_development/nci-60/default.htm.
Compounds with GIPRCNT values below 10 were considered active. Activity score was based on GIPRCNT using the following formula: […]
Score is 0 for GIPRCNT values of 100 or above, 50 for GIPRCNT values of 0, and 100 for GIPRCNT values of -100.

SMILES	growth
CC(=O)NS(=O)(=O)c1ccc(NC(=O)CSC2=NC(c3ccccc3)C(C(C)=O)=C(C)N2)cc1 (stereo not given)	98.1%
O=C(COc1ccc(NC(=O)Nc2ccc(Cl)cc2)cc1)N=Nc1c(O)[nH]c2ccc([N+](=O)[O-])cc12	105%
O=C(c1ccc(O)cc1)C1[C@H](c2ccc(Br)cc2)[C@@H](c2ccccc2)NC12C(=O)Nc1ccc(Br)cc12 (stereo not given in full)	13.4%
O=C(/C=C/Nc1ccccc1)c1ccc2c(c1)Nc1ccccc1S2	87.7%
CCOC(=O)N/C(=C1/OCCN1C)[P+](c1ccccc1)(c1ccccc1)c1ccccc1	89%
CCN1CCN(Cc2ccc(C(=O)Nc3cccc(-c4cn(-c5ccc6oc(=O)ccc6c5)nn4)c3)cc2C(F)(F)F)CC1	-100% (active)
COc1ccc([C@H]2C(C(=O)c3ccc(Cl)cc3)C3(N[C@@H]2c2ccccc2)C(=O)Nc2ccc(Br)cc23)cc1 (stereo not given in full)	17.3%
N#Cc1c(-c2ccc(F)cc2)nc(SCc2ccc(F)cc2)nc1N1CCOCC1	69%
COc1ccc(Nc2nc(N)n(Cc3cccc(Br)c3)n2)cc1	19.6%
O=C(c1ccc(O)cc1)C1[C@H](c2ccc(Br)cc2)[C@@H](c2ccccc2)NC12C(=O)Nc1ccccc12 (stereo not given in full)	29.5%
O=C(Nc1ccccc1)Nc1nc2ccccc2s1	89.5%
CC(=O)C1=C(C)NC(SCC(=O)Nc2ccc(S(=O)(=O)Nc3cc(C)on3)cc2)=NC1c1ccccc1 (stereo not given)	99.1%
O=C(NCCCCC(c1ccc(F)cc1)c1ccc(F)cc1)NCCCc1cccnc1	27.2%
Cc1cc(=O)oc2cc(OCCCCOc3ccc(/C=C/C(=O)Nc4cccc(Cl)c4)cc3)ccc12	55.4%
COc1ccccc1C(=O)NNC(=O)CSc1nc2c(c(=O)[nH]1)CCCC2	106%
COc1cccc(C(N)=Nc2ccc(OCCCCCCn3cncn3)cc2)c1	26.5%
Clc1ccc2c(N/N=C/c3c[nH]c4ccc(Br)cc34)ccnc2c1	1.71% (active)
COc1cc2c3c(n(CCCNC(C)C)c(=O)c2cc1OC)-c1nc2c(cc1C3=O)OCO2	-62.8% (active)
COc1cc(/C=C/C(=O)c2ccc(NC(=O)CSc3nnc(-c4c[nH]c5ccccc45)n3-c3ccccc3)cc2)cc(OC)c1OC	106%
O=C(c1ccc(Cl)cc1)C1[C@H](c2ccc(Br)cc2)[C@@H](c2ccccc2)NC12C(=O)Nc1ccccc12 (stereo not given in full)	15%

SMILES	growth
CC(=O)Nc1nc(-c2ccc(N3CCN(C)CC3)c(NS(=O)(=O)c3ccc(C(F)(F)F)cc3)c2)cs1	55.5%
COc1ccc2c(c1)N=C(C(=O)O)/C2=C/c1sc(Nc2ccc(O)cc2)nc1O	96.2%
O=C(CSc1nnc(-c2c[nH]c3ccccc23)n1-c1ccccc1)Nc1ccc(C(=O)/C=C/c2ccc(Br)cc2)cc1	89.6%
C=C(C)[C@@H]1CC[C@]2(C)[C@H](CC=C3[C@@H]4CC(C)(C)CC[C@]4(C(=O)N4CCOCC4)CC[C@]32C)[C@@]1(C)CCCN	-84.1% (active)
C/C(=N\N=C\c1ccc(Cl)c([N+](=O)[O-])c1)c1ccc2c(c1)Nc1ccccc1S2	60.2%
Cc1cc2c(c(O)c1Br)-c1ncoc1C(=O)[C@]1(C)CC[C@H](C(C)C)[C@H]21	16.5%
COc1ccc([C@H]2C(C(=O)c3ccc(Cl)cc3)C3(N[C@@H]2c2ccccc2)C(=O)Nc2ccc(Cl)cc23)cc1 (stereo not given in full)	18.2%
Cc1ccc(CSc2nc(Cl)c(C#N)c(-c3ccc(F)cc3)n2)cc1	66.5%
CC(C)NC(=O)c1cc(-c2ccc(NC(=O)Nc3ccc(N4CCN(C)CC4)c(C(F)(F)F)c3)cc2)nc2cccnc12	-78.9% (active)
Cc1ccc(-c2ccc(SCC(=O)Nc3ccc(Cl)c(C(F)(F)F)c3)nn2)cc1	40.4%
COc1ccc(CN2[C@H](C(=O)NCc3ccc(C(=O)NO)cc3)Cc3c([nH]c4ccccc34)[C@H]2C2CC2)cc1	61.3%
COc1nccnc1NS(=O)(=O)c1ccc(NC2=C(Cl)C(=O)c3nc(C)ccc3C2=O)cc1	105%
O=C1Nc2cc(-c3ccc(NC(=O)c4cccc([N+](=O)[O-])c4)cc3)ccc2/C1=C/c1ccc[nH]1	94.5%
CC1(C)[C@@H](NCO)CC[C@]2(C)[C@H]3C(=O)C=C4[C@@H]5C[C@](C)(CO)CC[C@]5(C)CC[C@@]4(C)[C@]3(C)CC[C@@H]12	60%
N#Cc1c(Cl)nc(SCc2ccc(F)cc2)nc1-c1ccc(F)cc1	91.6%
Cc1ccc(-c2nc(Nc3ccccc3C(=O)O)c3ccccc3n2)cc1	30.5%
N#Cc1ccc(-c2nn(-c3ccc(C(=O)O)cc3)cc2CNc2cc(Cl)cc(C(F)(F)F)c2)cc1	29.7%
COc1ccc(C(=O)Nc2ccc(-c3ccc4c(c3)NC(=O)/C4=C\c3ccc[nH]3)cc2)cc1	74.4%
Cc1ccc(-c2nc(Nc3ccc(S(N)(=O)=O)cc3)c3ccccc3n2)cc1	51.7%
COc1cccc(-c2nn(-c3ccccc3)cc2-c2ccnc(NCCCNC(=O)Nc3ccc(F)cc3)c2)c1	15.1%
